The record followed here is PubChem BioAssay AID1159506 (National Center for Advancing Translational Sciences (NCATS), 2015).

The full ranking holds about 59,000 sequences; the median of the read-out is about -0.00055, and the lowest 2% start at about -2. The entries come from a sample that favours the lowest values as a whole.

This experiment is described as follows: Identification of proteins required for the processing of the EWS-FLI1 nascent transcript.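 Further: robust z of luciferase light less the median z of siRNAs with the same seed.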 The following applies: TC32 Ewing sarcoma NR0B1-luc vs CMV-luc (EWS-FLI1 target promoter against control promoter), 48 h; screened at 20 nM (by protocol). As for the experimental part:
Ewing sarcoma (ES) cells depend on the EWS-FLI1 fusion transcription factor for cell survival. Using an assay of EWS-FLI1 activity and genome-wide siRNA screening we have identified proteins required for the processing of the EWS-FLI1 nascent transcript. Parallel genome-wide siRNA-mediated RNAi screens were conducted in Ewing sarcoma TC32 cell lines expressing a luciferase (luc) reporter protein driven by either the promoter of the EWS-FLI1 target gene NR0B1 (TC32-NR0B1-luc) or the CMV promoter (TC32-CMV-luc). Luciferase activity was assessed 48 hours post siRNA-transfection.
Twenty microl of serum-free media containing Lipofectamine RNAiMax (0.05 microl) was added to wells containing siRNA (0.8 pmol). Lipid and siRNA were allowed to complex for 45 min at ambient temperature before addition of 600 cells in RPMI-1640, 20% FBS to yield final transfection mixtures containing 20 nM siRNA in RPMI-1640, 10% FBS. Luciferase expression was measured using OneGlo (Promega, Madison, WI). The genome-wide screening campaign was conducted using Ambion's human genome library version 4.1 (Ambion, Austin TX). This library targets approximately 21000 human genes, three siRNAs per gene. Each siRNA is arrayed in an individual well of a 384-well plate. Parallel transfections were conducted in TC32-NR0B1-luc and TC32-CMV-luc cell lines and luciferase expression (OneGlo, Promega) was assayed 48 h later on a PerkinElmer Envision 2104 Multilabel plate reader (PerkinElmer, Waltham, MA). Qiagen's AllStars Negative control was incorporated on all screening plates for normalization (16 wells per plate). Qiagen, Germantown, MDsiGL4 was incorporated as a positive transfection control (16 wells per plate) on all plates. […] The raw luciferase data for the NR0B1- and CMV-luc screens were normalized and z-score-MAD transformed using standard methods (Chung et al., 2008). The miRNA-like seed sequence of every siRNA was determined and the median z-score for all siRNA sequences with the same seed sequence was calculated. This z-score was subtracted from the z-score associated with each siRNA with that seed sequence to generate a seed-adjusted z-score value (Z) that was used when the results for the three siRNAs corresponding to each gene were compared (Marine et al., 2012)
On to AAAGCUUCCCUCAACUUGC against TAS2R9, for which the seed-corrected z-score was determined as -0.00509.
For UGAACUUCUGGAGUCCCUC against CCDC115 the value was 1.1; for AUCCUUGUACAUGCAGUCC against ELL, -2.16.
Under UAUCGGAAAGAUAGCCUGG against PTPN3 stands 0.486; under UUGUGGUAGAUCUGGACGC against VASP, -2.15.
For UAAGAACAUAGUACAGCUC against LDB1, the seed-corrected z-score was -0.519.
Under UGACUUCACCCAGAAGCAC against SLC25A41 stands -0.697; under AUUCUCGUCAGUGAGCUCC against POLR2C, -0.262.
In turn, UGUUGCAUUCUUGUCAUCC against CRAMP1 gave a seed-corrected z-score of -0.303.
Under UUUGCCUAGACUAUGCUUG against PPARGC1B stands -1.6; under UCUCUUGAGAGCGCGGUUG against RGS8, 1.31.
UGUUGUAGCAGAAUGAGGA against ARC: the seed-corrected z-score was -3.81.
Under UCUCUUGAUGUGGACACUC against ITGAD stands -0.0619; under UGUCUGUUUGUUGAAACUC against APOA5, -0.451; under UAGACUAACAUUGACUUAG against LOC150519, 0.00864.
In the case of UGACCAUCCAGAAGUAGUU against SPHK1, the seed-corrected z-score was -0.911.
Under AUAGAUACUGGGAGGUUUG against UBE2J2 stands 0.783; under UACGAUGUCACCUAUAUUG against CSMD2, -0.00124; under UAUGAUGGAGGCGUAGUUC against MYCL, 0.678.
For UCUAAUCCAAGUUCUACUG against AKAP5 the value was -0.304; for UCCUGCUUCCGGAAUAUCU against PNMA2, -2.12; for AAAGGACUGAUGUCUAACC against DHX15, 0.0405.
Turning to UUGGAGCAAAAUACAGUGG against NQO1, the seed-corrected z-score was found to be 0.331.
Under UAUUCUACCUCGUACCUCC against TBC1D22B stands -0.239; under UCACUGUAUCUAAUAAAGC against FRG1JP, -0.744; under AAGUUUAGCAAAGACCUGC against VPS39, -2.66.
UAUUGUCAAAUGAAGGUGG against TREML1 registered a seed-corrected z-score of 0.93.
Take UUGACUAUAACCUGAAGCC against OTX2: the seed-corrected z-score was -2.79.
Under UUCUGACCAAGCAAACUCG against SF3B1 stands -2.7.
Under UUUGUGCCCUGCGUUUAUC against KCND3 stands -0.731; under UUCUGCAUCAUAAUUGUCG against ADPRHL1, -0.679; under AGAGUUAAUUGGUAUGUCC against GIGYF1, 0.0611.
For UUCUCUUCCAUCUCCGCCC against TNRC18, the seed-corrected z-score is -0.725.
Under UGGGAUCUAACUCCUUAGC against IFT172 stands -2.76.
For UUUAGUGUCAGUUGAUUUG against CPXCR1 the value was 0.162.
For AAUCUUCUUGUCCUGACUC against PHPT1 the value was -0.987.
Consider UAUCUUCGUACUCAUUUGG against TNFAIP6, for which the seed-corrected z-score was -2.49.
Under UCAUCAUCCAAAGAUGUAC against C20orf196 stands -1.47; under UAUGUACUUCAGGCGCCUG against SLC35A2, 0.271.
With ACAGAUAUCACAGGUAACC against MCU, the seed-corrected z-score amounted to 0.266.
For UUGUUGAAAUGGAACUCCU against HOXB1 the value was 0.384; for UCAUAGCAAAGGAUCAGCC against CDC42BPB, -3.29; for UGCAGUACCAGGUUCAGGG against DOK1, 0.361.
Under AAGUUGCCAAGAACAUGCU against LINC01168 stands -3.59; under UUUUGUGCAUAGACCAUAG against DHRS12, -0.542.
For AUCGGCAAAGUAAUUCUGG against NECAB3 the value was 0.533; for AUCAUUAUCCUUCUCAUCC against IRF6, -0.561.
Consider UAUGGAACUGUAUAUAGGA against EVA1C, for which the seed-corrected z-score was 0.1.
In turn, UCAGUAUCCAGGUCAGUGC against LEMD2 had a seed-corrected z-score of 0.794.
For AAUGGUGUUGCUCUUCUCC against ZNF23 the value was 1.51; for UCUACCAACAGCAAGAUAC against PLEKHG4B, -0.565; for AAACUGCUCGCUGUCAUUC against NCDN, -2.2.
For UGUACAUAGACGGUGAGGC against CD200 the value was 0.299; for UUUACGUCGUUCUUCUUCC against TXLNG, 0.0162; for AUAGAGGUGAGGGUCAUGC against TGFBI, -2.38.
For UAUGGUUAGACCGCUUUCG against KIAA0408 the value was 0.0809; for UUGGUAGACACCUCCUUGU against KRT13, 0.268.
For UCAGUAUGAAGAGCAACAG against MCM2, the seed-corrected z-score is -0.317.
Under UAAUCCUGACUUUCAAUUG against PAGE3 stands -0.446; under UUCUUGACUGCUGGUAUAG against C3orf30, -0.465; under ACUAGAACAAUCUGCAUCC against ZBTB1, 0.122.
UGCGUUUUUAAGCAUGUGC against RPL17: the seed-corrected z-score is -2.46.
Take UCUGGUGUACAAGUAGUCC against FICD: the seed-corrected z-score was 0.433.
Sequence UGCAGGAUGACCAAAGUGC against LGALS14 had a seed-corrected z-score of 0.705.
For AAAGCUAACAUAUUGUAGU against MSGN1 the value was -0.0625.
For UUUCUGCACAGGAAUAUCG against CD37 the value was -3.03; for UUGGAGAUCAAUCCAGCCU against CBFB, 0.537.
